Source: a collection of fitness landscapes (doi:10.1126/science.1257360)
In all, about 140,000 sequences were measured (“enrichment ratio after two sorts for PhoP signalling”: median about 0, highest 2% from about 11 on). The entries come from a sample that favours the highest values as a whole.

B1: PhoQ; a variant is named by its letters at X, in order, P23837 (parent)
chain: MKKLLRLFFPLSLRVRFLLATAAVVLVLSLAYGMVALIGYSVSFDKTTFRLLRGESNLFYTLAKWENNKLHVELPENIDKQSPTMTLIYDENGQLLWAQRDVPWLMKMIQPDWLKSNGFHEIEADVNDTSLLLSGDHSIQQQLQEVREDDDDAEMTHSVAVNVYPATSRMPKLTIVVVDTIPVELKSSYMVWSWFIYVLSANLLLVIPLLWVAAWWSLRPIEALAKEVRELEEHNRELLNPATTRELTSLVRNLNRLLKSERERYDKYRTTLTDLTHSLKTPLXXLQXXLRSLRSEKMSVSDAEPVMLEQISRISQQIGYYLHRASMRGGTLLSRELHPVAPLLDNLTSALNKVYQRKGVNISLDISPEISFVGEQNDFVEVMGNVLDNACKYCLEFVEISARQTDEHLYIVVEDDGPGIPLSKREVIFDRGQRVDTLRPGQGVGLAVAREITEQYEGKIVAGESMLGGARMEVIFGRQHSAPKDE

Variants of: B1
Test: enrichment ratio after two sorts for PhoP signalling (ratio (wild type AVST 3.29)); higher = more functional
Details: with PhoP (E. coli)

Variant | enrichment ratio
LKST | ≤ 0.25
GVIN | ≤ 0.25
MQIN | ≤ 0.25
QHSN | ≤ 0.25
YAPD | ≤ 0.25
QLGK | 3.11
MDFQ | ≤ 0.25
YSCM | 12.8
SSCK | 4.35
YRCM | ≤ 0.25
YSCK | ≤ 0.25
SSCM | 19
VNCM | 4.53
AINP | ≤ 0.25
SWTQ | ≤ 0.25
NHMH | ≤ 0.25
AGWR | ≤ 0.25
AYMH | ≤ 0.25
HGMH | ≤ 0.25
AHMH | ≤ 0.25
TGMH | 14.5
RGMH | ≤ 0.25
AGMH | 26
THMH | 13.2
PWRH | ≤ 0.25
DSMV | ≤ 0.25

Variant | enrichment ratio
ALNP | ≤ 0.25
ILLI | ≤ 0.25
IWRF | ≤ 0.25
LDDP | ≤ 0.25
NHCF | ≤ 0.25
NMCF | ≤ 0.25
ALCF | 13.2
MMCF | ≤ 0.25
AKCF | 1.73
NICF | ≤ 0.25
AMCF | 12.3
AICF | 13.5
WICF | ≤ 0.25
PLCF | ≤ 0.25
THCF | 17.5
SHCF | 7.35
IASH | ≤ 0.25
FYVH | ≤ 0.25
ESKG | ≤ 0.25
WMCQ | ≤ 0.25
VWMT | ≤ 0.25
PQSG | ≤ 0.25
VPYN | ≤ 0.25
AAPG | ≤ 0.25
DMIH | ≤ 0.25
MFGN | ≤ 0.25

Variant | enrichment ratio
WLAI | ≤ 0.25
SQAI | 15.1
SKAI | 14
VLAI | ≤ 0.25
SKPA | ≤ 0.25
SLAI | 15.7
SAAI | 7.86
SKFA | ≤ 0.25
IQAI | ≤ 0.25
YGYC | ≤ 0.25
YRGI | ≤ 0.25
YDSS | ≤ 0.25
AHPL | ≤ 0.25
RPNK | ≤ 0.25
SEVE | 6.62
KSLE | ≤ 0.25
KYLE | ≤ 0.25
SFLE | ≤ 0.25
QELE | ≤ 0.25
NELE | ≤ 0.25
SELE | 21.5
FELE | 20.4
SPLE | ≤ 0.25
SQLE | 16.5
DPLE | ≤ 0.25
SSLE | 12

Variant | enrichment ratio
LDMG | ≤ 0.25
LDRD | ≤ 0.25
SKTY | ≤ 0.25
FKIR | ≤ 0.25
PKAM | ≤ 0.25
NVYD | ≤ 0.25
IGIE | ≤ 0.25
KYVT | ≤ 0.25
PQLS | ≤ 0.25
PYIW | ≤ 0.25
WQLE | ≤ 0.25
LTLE | ≤ 0.25
GTLE | 14.3
GYLE | ≤ 0.25
GQLE | 14.3
YTLE | 3.23
TWHD | ≤ 0.25
YYAE | ≤ 0.25
KCKS | ≤ 0.25
HTMI | 1.06
WRCP | ≤ 0.25
FWNS | ≤ 0.25
AVWR | ≤ 0.25
AVCV | 5.84
AVAM | 3.19
AVPM | 1.53

Variant | enrichment ratio
AVTH | 9.18
AVSH | 12.4
AVCK | 16.2
AVTM | 12.4
AVMH | 11.8
AVGM | 3.94
AVWM | ≤ 0.25
AVCC | 8.73
MFGF | ≤ 0.25
LYKG | ≤ 0.25
ASIY | 3.82
VFVG | ≤ 0.25
DYAM | ≤ 0.25
DHDS | ≤ 0.25
AVCM | 15.4
PVCG | ≤ 0.25
NVCH | ≤ 0.25
AVAH | 13.4
NVCM | ≤ 0.25
FVCM | 2.91
NVCG | ≤ 0.25
TVAH | 3.22
AVTI | 10.4
AVAT | ≤ 0.25
AVCH | 13
AVCG | 16

Variant | enrichment ratio
DWKH | ≤ 0.25
QWAC | ≤ 0.25
PYDI | ≤ 0.25
SRND | ≤ 0.25
DGIY | ≤ 0.25
KFTT | ≤ 0.25
MWVS | ≤ 0.25
NKPN | ≤ 0.25
STYR | ≤ 0.25
AVCS | 8.99
AVCI | 21.8
AVCE | ≤ 0.25
RVVQ | ≤ 0.25
VRPL | ≤ 0.25
IQLV | ≤ 0.25
AQIQ | 27.9
AQQQ | ≤ 0.25
AEIQ | 24.4
ACIQ | 11.8
AEHP | ≤ 0.25
AQHP | ≤ 0.25
AEIA | 15.4
AEIE | ≤ 0.25
